Screening results deposited in PubChem by Paczesny and Yang Labs, IUPUI and University of Michigan.
ST2 inh: inhibitors of human ST2 (IL1RL1) binding to IL-33. Q01638. AlphaLISA ST2-Fc/biotin-IL-33 interaction, 1 h. inhibition, % for hits at 17 µM. actives 2.3% (n = 78,000). AID 1259354; in the data active = inhibition above about 30%
Target sequence (Q01638 whole entry, looked up): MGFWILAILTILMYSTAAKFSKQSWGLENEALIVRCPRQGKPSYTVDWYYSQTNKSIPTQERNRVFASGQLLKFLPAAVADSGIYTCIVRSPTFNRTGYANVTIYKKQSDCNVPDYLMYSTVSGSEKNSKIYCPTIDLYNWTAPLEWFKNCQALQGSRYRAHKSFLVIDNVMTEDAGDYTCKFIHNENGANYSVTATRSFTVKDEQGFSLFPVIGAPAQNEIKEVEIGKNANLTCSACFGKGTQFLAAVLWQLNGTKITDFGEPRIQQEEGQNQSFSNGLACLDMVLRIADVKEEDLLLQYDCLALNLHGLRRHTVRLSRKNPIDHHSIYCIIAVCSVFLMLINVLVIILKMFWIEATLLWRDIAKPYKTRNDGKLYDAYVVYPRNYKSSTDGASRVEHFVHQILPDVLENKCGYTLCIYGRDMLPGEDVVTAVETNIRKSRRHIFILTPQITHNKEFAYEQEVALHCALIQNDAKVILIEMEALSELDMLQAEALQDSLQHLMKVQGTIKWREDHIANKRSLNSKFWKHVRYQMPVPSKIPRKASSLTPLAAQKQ
* hit, by the source's call. This excerpt belongs to a sample that is enriched for hits.

Screening C(=Nc1cc(-c2ccccc2)nn1-c1ccccc1)c1cccnc1 returned ST2 inh 33.0%*.
Cc1ccc(NC(=O)CC2SC(=Nc3ccccc3)NC2=O)c(C)c1 (stereo not given) was read as ST2 inh inactive.
`COc1ccc(C(C)c2ccc(OC)cc2)cc1` gave ST2 inh inactive.
Screening COc1ccc(N2C(=O)c3cccnc3C2=O)c(OC)c1 returned ST2 inh inactive.
COCC(=O)N[C@H]1CCN2C(=O)c3cc(-c4cccc(C)c4C)ccc3NC(=O)[C@@H]2C1 was read as ST2 inh inactive.
For COc1cc(OC)cc(C(=O)OCc2nc3ccccc3s2)c1 the results were ST2 inh inactive.
Screening Cc1ccc2sc(-c3ccc(NC(=O)c4ccco4)cc3)nc2c1 returned ST2 inh inactive.
COc1ccc(/C=C(/C#N)c2nc(-c3cccs3)cs2)cc1OC was read as ST2 inh 49.0%*.
Screening CC(=O)N1c2c(cc(Br)cc2S(=O)(=O)N(C)c2cccc(C)c2)CC1C (stereo not given) returned ST2 inh inactive.
`O=C(O)C1CC=CCC1C(=O)Nc1ccccc1` (stereo not given) gave ST2 inh inactive.
`O=S(=O)(c1cccc(Cl)c1Cl)N1CCOCC1` gave ST2 inh inactive.
`COc1cccc2ccc(C3C(=O)c4ccccc4C3=O)nc12` gave ST2 inh inactive.
Cc1ccccc1C1(O)CCN(Cc2c(C)nn(C)c2N2CCOCC2)C1 (stereo not given) was read as ST2 inh inactive.
For O=c1/c(=C/c2cccc([N+](=O)[O-])c2)sc2n1CN(c1ccc3c(c1)OCO3)CN=2 the results were ST2 inh 36.0%*.
COc1cc(C(C[N+](=O)[O-])c2c(C)[nH]c3ccccc23)ccc1O (stereo not given) was read as ST2 inh inactive.
O=[N+]([O-])c1ccccc1-c1ccc(/C=C/c2ccncc2)o1 was read as ST2 inh 49.0%*.
Cc1ccc(OCC(O)CN2C(C)CCCC2C)cc1C (stereo not given) was read as ST2 inh inactive.
Screening COc1ccccc1/C=C1/C(=O)N(c2ccccc2)N=C1C returned ST2 inh inactive.
COc1ccc(NC(=O)N2CC[C@H]3CC(=O)N(CCN4CCNC4=O)CC[C@H]3C2)cc1 was read as ST2 inh 53.0%*.
Screening CN(Cc1ccc2ccccc2n1)Cc1cc(Cl)ccc1O returned ST2 inh inactive.
CCOc1ccc(-c2n[nH]c(C)c2Oc2ccccc2)c(O)c1 was read as ST2 inh inactive.
`Cc1cc(N(C)C)nc(Nc2ccc(NC(=O)c3ccccc3C(F)(F)F)cc2)n1` gave ST2 inh inactive.
O=C(c1cccc(F)c1)N1CCN(c2ccc([N+](=O)[O-])c(NCc3ccccc3)c2)CC1 was read as ST2 inh 36.0%*.
`Cc1ccc(-c2onc3ccc(Cl)cc23)cc1` gave ST2 inh 45.0%*.
For Cc1ccc2nc(-c3c[nH]c4ccccc34)c(NC3CCCC3)n2c1 the results were ST2 inh inactive.
Screening CCCCNC(=O)C1c2cc(OC)c(OC)cc2C(=O)N(C)C1c1ccccc1F (stereo not given) returned ST2 inh inactive.
`CCCc1cnc(C)nc1NCC(=O)NC(C)(C)C` gave ST2 inh inactive.
`O=C(c1ccc2c(c1)OCO2)C1CCCN(C(=O)Cn2c(=O)oc3ccccc32)C1` (stereo not given) gave ST2 inh inactive.
`O=C(O)C[C@@H]1CCN(C(=O)c2ccco2)C[C@@H]1CCN1CCN(c2ccccc2)CC1` gave ST2 inh inactive.
For Cc1ccc2[nH]nc(C(=O)N3CCOC(CCCC(C)C)C3)c2c1 (stereo not given) the results were ST2 inh inactive.
CC1(C)CC(=O)C(C(C2=C(O)CC(C)(C)CC2=O)c2ccc([N+](=O)[O-])s2)C(=O)C1 (stereo not given) was read as ST2 inh 30.0%*.
`Cc1cccn2c(=O)c(C=NCc3ccco3)c(Nc3ccc(Cl)cc3)nc12` gave ST2 inh 34.0%*.
`CC(=O)Nc1cccc(N(C)C)c1` gave ST2 inh inactive.
COc1cc(C(=O)N2N=C(c3ccccc3)CC2c2ccc(N(C)C)cc2)cc(OC)c1OC (stereo not given) was read as ST2 inh 48.0%*.
Screening CC(C)(C)c1csc(NC(=O)c2ccc(S(=O)(=O)N3CCCCC3)cc2)n1 returned ST2 inh inactive.
CCC(C)NC(=O)C1(C)CCC(=O)N1Cc1ccccc1Cl (stereo not given) was read as ST2 inh inactive.
COc1ccc(/C=C2\N=C(c3ccc(C)cc3)OC2=O)cc1Br was read as ST2 inh inactive.
`Cc1ccc2ncnc(Nc3ccccc3Cl)c2c1` gave ST2 inh inactive.
For CSCC(=O)Nc1nc2c(s1)C[C@]1(C)CC[C@@H]3[C@H](OC(=O)[C@H]3C)[C@H]1[C@@H]2C the results were ST2 inh inactive.
`Cc1ccc(Nc2nc(-c3ccccc3)cs2)cc1` gave ST2 inh inactive.
Screening O=C1C(NC2CCCCC2)=C(N2CCOCC2)C(=O)c2ccccc21 returned ST2 inh 73.0%*.
Screening C=C(C)CN(CC)Cc1cc(OC)c(OC)c(OC)c1 returned ST2 inh inactive.
For Cc1ccc(C(N)=NC(=NS(=O)(=O)c2ccccc2)c2ccccc2)cc1 the results were ST2 inh inactive.
Screening CCCCN(CCCNC(=O)c1c(C)cc(=O)oc1C)c1ccccc1 returned ST2 inh inactive.
O=C(C1CC1)N1CCc2cc(S(=O)(=O)N3CCC(N4CCCCC4)CC3)ccc21 was read as ST2 inh inactive.
O=C(O)Cn1nc(-c2ccc(Cl)cc2)ccc1=O was read as ST2 inh inactive.
Screening Cc1ccccc1NC(=O)CCC(=O)Nc1ccccc1C returned ST2 inh inactive.
O=c1oc(-c2cccs2)nc2sc3c(c12)CCC3 was read as ST2 inh inactive.
`CCS(=O)(=O)N1CCN(c2cc(-c3cccc(OC)c3)ncn2)CC1` gave ST2 inh inactive.
CCc1ncc2c(n1)CN(C(=O)c1ccc(-n3ccnc3)cc1)C2 was read as ST2 inh inactive.
O=C(NCc1ccc2c(c1)OCO2)Nc1ccccc1 was read as ST2 inh inactive.
Screening COc1ccc2cc([C@H](C)C(=O)O)ccc2c1 returned ST2 inh inactive.
`CNC(=O)c1cccc(-c2cc(NCc3cccnc3)nc3[nH]ccc23)c1` gave ST2 inh inactive.
For Cc1ccc(C(=O)Nc2cccc(NC(=O)c3ccccc3)c2)cc1[N+](=O)[O-] the results were ST2 inh inactive.
For COc1ccc(C2C3=C(Nc4ncnn42)c2ccccc2OC3c2ccc(Cl)cc2)cc1 (stereo not given) the results were ST2 inh inactive.
Cc1cccc(C(=O)Nc2ccc(C)c(OCc3cc(=O)n4cccc(C)c4n3)c2)c1 was read as ST2 inh 33.0%*.
Screening OCCn1c(-c2ccc(I)cc2)csc1=Nc1ccccc1 returned ST2 inh 42.0%*.
Screening N#Cc1ccc(NC(=O)c2noc3c2CCCC3)cc1 returned ST2 inh inactive.
`CN(CCC1CCOCC1)C(=O)CC1C(=O)NCCN1Cc1cccc2ccccc12` (stereo not given) gave ST2 inh inactive.
